# From article PMC7862700, “An all-to-all approach to the identification of sequence-specific readers for epigenetic DNA modifications on cytosine”
# Key:
# Assay in all cases: DAPPL (digital affinity profiling via proximity ligation, sequencing); 10 mM Tris-HCl pH 7.5, 50 mM NaCl, 1 mM DTT, 4% glycerol, room temperature, 30 min; GST-TFs on glutathione beads, 16-mer random dsDNA library, 0.1% formaldehyde crosslink after washing; high values mean tight binding
# Details in all cases: protein: recombinant; tags: N-terminal GST; dsDNA, one strand shown
# ELF1 = ELF1 (Homo sapiens, UniProt P32519 1-619)
# Procedure, shortened: (§1)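 Human transcription factors were made in yeast as GST fusions, captured on glutathione beads and barcoded with DNA. With a tag-only sample included, the pool was incubated with 200 nmole of a random double-stranded 16-mer DNA library in Tris/NaCl/DTT/glycerol buffer at room temperature for 30 min, then crosslinked with 0.1% formaldehyde after washing, ligated by proximity, amplified and sequenced. For binding signal, each hexamer's read frequency for a factor is divided by its frequency for the tag-only sample.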
# EHF = biological target: T1, EHF (Homo sapiens, UniProt Q9NZC4 1-300)
# T1 sequence: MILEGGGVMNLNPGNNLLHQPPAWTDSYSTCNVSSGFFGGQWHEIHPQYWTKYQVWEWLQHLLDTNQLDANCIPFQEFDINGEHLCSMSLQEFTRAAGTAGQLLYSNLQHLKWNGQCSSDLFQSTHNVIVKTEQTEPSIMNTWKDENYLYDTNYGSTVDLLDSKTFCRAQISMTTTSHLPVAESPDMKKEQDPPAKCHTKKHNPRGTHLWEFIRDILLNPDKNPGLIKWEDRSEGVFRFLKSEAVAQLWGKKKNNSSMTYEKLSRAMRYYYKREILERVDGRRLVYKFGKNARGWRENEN
# Procedure, shortened: as §1
# ELK3 = biological target: T2, ELK3 (Homo sapiens, UniProt P41970 1-407)
# T2 sequence: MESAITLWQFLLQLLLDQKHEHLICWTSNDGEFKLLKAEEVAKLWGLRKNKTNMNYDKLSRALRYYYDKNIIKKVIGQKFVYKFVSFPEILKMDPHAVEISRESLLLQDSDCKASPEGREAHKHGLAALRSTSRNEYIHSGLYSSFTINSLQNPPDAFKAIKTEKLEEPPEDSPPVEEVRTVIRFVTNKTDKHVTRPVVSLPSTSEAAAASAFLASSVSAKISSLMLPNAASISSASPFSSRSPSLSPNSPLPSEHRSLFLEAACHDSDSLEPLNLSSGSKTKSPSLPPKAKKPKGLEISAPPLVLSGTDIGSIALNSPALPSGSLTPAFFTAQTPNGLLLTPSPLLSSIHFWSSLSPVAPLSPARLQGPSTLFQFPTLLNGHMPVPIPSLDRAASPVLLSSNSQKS
# Procedure, shortened: as §1
# SPIC = biological target: T3, SPIC (Homo sapiens, UniProt Q8N5J4 1-248)
# T3 sequence: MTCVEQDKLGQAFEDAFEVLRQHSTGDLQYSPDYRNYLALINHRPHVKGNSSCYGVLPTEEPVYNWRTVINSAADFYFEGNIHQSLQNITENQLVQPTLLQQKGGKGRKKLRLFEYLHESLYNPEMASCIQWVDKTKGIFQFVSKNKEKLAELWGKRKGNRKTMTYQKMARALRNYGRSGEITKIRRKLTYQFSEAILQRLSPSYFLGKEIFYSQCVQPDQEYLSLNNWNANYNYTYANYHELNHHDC
# Procedure, shortened: as §1
# ELF4 = ELF4 (Homo sapiens, UniProt Q99607 1-663)
# Procedure, shortened: as §1
# ELK4 = biological target: T4, ELK4 (Homo sapiens, UniProt P28324-2 1-405)
# T4 sequence: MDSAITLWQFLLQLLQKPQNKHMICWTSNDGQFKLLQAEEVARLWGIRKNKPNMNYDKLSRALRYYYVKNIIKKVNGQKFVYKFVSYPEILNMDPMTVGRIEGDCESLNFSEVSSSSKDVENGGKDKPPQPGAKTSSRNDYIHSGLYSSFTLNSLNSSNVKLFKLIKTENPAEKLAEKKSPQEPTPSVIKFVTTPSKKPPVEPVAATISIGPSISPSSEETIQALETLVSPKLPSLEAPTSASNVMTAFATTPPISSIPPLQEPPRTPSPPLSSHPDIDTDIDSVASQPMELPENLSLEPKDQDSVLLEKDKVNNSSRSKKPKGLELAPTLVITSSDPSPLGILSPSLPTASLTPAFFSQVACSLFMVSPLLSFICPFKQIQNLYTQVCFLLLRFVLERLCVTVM
# Procedure, shortened: as §1
# ELF3 = biological target: T5, ELF3 (Homo sapiens, UniProt P78545 1-371)
# T5 sequence: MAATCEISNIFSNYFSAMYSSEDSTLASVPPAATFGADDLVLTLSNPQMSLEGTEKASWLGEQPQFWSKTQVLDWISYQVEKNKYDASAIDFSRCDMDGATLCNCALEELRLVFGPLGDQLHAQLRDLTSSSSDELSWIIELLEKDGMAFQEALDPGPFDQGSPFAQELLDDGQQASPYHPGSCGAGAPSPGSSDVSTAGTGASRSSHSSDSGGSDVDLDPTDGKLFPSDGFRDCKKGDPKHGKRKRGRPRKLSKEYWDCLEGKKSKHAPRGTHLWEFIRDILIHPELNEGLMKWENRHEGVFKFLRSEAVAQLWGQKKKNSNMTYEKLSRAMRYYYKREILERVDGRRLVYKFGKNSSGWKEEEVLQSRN
# Procedure, shortened: as §1
# ETV1 = ETV1 (Homo sapiens, UniProt P50549 1-477)
# Procedure, shortened: as §1
# ERF = biological target: T6, ERF (Homo sapiens, UniProt P50548 1-548)
# T6 sequence: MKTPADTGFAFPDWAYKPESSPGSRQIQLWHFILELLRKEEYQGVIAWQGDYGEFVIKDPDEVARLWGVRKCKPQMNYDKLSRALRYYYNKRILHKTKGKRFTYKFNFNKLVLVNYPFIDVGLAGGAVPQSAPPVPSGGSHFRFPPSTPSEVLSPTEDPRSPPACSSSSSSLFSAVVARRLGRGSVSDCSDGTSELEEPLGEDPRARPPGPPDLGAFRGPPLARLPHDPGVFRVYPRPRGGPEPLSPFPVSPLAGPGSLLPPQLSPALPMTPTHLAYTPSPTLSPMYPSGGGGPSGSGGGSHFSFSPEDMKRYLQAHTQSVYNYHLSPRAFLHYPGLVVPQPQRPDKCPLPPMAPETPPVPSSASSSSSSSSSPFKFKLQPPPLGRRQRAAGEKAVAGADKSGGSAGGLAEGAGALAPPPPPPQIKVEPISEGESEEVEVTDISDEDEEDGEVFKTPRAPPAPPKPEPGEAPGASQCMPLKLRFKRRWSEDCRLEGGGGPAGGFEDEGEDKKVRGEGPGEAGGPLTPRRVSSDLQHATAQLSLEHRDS
# Procedure, shortened: as §1
# ETV3L = biological target: T7, ETV3L (Homo sapiens, UniProt Q6ZN32 1-361)
# T7 sequence: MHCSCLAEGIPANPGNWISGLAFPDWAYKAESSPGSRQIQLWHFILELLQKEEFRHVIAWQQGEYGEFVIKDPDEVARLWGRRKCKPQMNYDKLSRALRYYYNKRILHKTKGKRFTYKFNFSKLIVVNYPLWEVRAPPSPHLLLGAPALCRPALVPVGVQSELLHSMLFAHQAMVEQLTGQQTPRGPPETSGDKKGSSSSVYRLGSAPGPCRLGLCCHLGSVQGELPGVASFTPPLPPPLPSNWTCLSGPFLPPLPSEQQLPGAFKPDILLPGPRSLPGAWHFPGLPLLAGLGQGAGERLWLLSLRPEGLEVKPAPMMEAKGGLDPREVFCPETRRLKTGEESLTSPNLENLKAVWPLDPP
# Procedure, shortened: as §1
# ETS2 = biological target: T8, ETS2 (Homo sapiens, UniProt P15036 1-469)
# T8 sequence: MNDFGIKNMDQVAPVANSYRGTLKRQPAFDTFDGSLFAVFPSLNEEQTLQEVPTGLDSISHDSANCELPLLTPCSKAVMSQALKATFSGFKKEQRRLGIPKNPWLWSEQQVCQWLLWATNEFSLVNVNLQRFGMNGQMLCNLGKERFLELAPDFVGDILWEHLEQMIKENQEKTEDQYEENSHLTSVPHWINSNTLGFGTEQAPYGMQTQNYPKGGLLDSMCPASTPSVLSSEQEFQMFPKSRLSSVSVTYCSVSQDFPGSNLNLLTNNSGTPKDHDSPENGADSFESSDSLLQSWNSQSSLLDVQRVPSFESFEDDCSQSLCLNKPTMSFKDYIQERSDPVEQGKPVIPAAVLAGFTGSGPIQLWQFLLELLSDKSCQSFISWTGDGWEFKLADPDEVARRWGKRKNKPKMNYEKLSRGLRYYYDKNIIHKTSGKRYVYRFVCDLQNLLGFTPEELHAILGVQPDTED
# Procedure, shortened: as §1
# ETV7 = biological target: T9, ETV7 (Homo sapiens, UniProt Q9Y603 1-341)
# T9 sequence: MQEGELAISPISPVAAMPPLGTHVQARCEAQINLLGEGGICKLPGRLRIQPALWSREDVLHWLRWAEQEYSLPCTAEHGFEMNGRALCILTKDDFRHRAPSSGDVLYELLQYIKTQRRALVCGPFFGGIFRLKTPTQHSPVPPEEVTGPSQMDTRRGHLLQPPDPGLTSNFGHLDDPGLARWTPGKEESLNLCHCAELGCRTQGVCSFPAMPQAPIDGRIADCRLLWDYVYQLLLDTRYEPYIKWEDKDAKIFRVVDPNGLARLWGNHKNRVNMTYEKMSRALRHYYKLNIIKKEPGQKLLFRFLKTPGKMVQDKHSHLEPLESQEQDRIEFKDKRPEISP
# Procedure, shortened: as §1
# ETV3 = biological target: T10, ETV3 (Homo sapiens, UniProt P41162-2 1-143)
# T10 sequence: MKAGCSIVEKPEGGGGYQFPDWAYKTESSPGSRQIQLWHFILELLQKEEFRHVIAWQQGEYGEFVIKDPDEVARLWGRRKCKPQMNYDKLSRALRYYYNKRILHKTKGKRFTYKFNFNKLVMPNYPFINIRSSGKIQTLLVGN
# Procedure, shortened: as §1
# ETV6 = ETV6 (Homo sapiens, UniProt P41212 1-452)
# Procedure, shortened: as §1
# Chain of ELF1 (P32519 whole entry, the tested form may be a part): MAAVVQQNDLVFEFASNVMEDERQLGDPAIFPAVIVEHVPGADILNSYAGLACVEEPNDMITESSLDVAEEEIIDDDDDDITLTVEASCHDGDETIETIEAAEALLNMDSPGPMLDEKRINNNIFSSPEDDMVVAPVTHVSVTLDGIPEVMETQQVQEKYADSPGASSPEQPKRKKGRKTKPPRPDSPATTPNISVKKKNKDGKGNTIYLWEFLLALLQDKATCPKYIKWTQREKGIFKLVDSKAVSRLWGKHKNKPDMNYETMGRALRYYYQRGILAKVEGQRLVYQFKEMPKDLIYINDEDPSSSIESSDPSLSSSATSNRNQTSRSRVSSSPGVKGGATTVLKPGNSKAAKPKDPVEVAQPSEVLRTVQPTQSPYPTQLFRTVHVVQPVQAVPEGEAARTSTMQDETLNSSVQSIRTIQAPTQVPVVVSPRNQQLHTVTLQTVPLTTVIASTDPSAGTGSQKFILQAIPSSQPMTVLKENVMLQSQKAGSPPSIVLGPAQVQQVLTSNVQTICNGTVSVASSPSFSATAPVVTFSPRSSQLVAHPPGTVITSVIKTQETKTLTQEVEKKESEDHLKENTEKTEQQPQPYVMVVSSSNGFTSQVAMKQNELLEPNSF
# Chain of ETV6 (P41212 whole entry): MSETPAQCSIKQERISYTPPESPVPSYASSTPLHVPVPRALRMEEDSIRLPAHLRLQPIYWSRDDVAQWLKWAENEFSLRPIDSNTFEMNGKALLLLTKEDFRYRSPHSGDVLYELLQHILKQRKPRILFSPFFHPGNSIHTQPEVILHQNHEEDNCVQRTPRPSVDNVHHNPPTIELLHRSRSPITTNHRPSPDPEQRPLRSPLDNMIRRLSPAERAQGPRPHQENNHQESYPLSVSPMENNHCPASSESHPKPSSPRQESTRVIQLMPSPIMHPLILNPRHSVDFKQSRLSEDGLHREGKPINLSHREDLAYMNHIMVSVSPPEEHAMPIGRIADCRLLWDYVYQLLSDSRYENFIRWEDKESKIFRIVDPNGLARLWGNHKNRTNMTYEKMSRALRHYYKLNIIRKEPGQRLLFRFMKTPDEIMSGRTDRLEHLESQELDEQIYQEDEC
# Chain of ETV1 (P50549 whole entry): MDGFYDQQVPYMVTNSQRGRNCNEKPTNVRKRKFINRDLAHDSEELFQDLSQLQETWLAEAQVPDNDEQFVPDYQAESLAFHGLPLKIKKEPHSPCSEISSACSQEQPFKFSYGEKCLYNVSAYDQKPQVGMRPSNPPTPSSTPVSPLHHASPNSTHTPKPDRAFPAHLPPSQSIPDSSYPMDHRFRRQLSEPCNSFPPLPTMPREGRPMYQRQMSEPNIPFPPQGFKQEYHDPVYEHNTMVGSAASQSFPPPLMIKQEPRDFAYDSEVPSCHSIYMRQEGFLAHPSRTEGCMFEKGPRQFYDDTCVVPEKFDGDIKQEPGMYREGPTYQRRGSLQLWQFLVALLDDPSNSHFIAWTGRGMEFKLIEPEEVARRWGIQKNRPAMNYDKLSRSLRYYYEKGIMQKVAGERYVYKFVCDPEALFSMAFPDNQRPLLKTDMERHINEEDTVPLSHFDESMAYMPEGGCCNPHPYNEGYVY
# Chain of ELF4 (Q99607 whole entry): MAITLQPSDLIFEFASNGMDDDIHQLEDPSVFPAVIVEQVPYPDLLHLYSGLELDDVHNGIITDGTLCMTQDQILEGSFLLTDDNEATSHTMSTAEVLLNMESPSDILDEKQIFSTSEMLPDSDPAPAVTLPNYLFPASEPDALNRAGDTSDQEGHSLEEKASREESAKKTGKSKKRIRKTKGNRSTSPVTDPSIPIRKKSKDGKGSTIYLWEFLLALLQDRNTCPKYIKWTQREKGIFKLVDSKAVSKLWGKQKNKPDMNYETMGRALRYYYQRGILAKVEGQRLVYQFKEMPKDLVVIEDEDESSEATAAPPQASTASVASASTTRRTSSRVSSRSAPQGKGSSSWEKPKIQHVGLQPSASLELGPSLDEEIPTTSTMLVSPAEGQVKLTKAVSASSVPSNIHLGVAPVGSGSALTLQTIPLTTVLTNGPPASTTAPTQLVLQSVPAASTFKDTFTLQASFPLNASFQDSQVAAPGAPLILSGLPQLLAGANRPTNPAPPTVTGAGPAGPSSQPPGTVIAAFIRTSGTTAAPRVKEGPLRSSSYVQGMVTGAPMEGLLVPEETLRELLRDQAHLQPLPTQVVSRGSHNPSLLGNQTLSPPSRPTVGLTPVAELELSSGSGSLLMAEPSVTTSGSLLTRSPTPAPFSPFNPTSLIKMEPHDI
sequence,measurement,setting,value
AGCTAG,binding signal,ELF1,"1.06 fold enrichment (6-mer frequency, TF over GST control)"
same,binding signal,EHF,"1.02 fold enrichment (6-mer frequency, TF over GST control)"
same,binding signal,ELK3,"1 fold enrichment (6-mer frequency, TF over GST control)"
same,binding signal,SPIC,"1.08 fold enrichment (6-mer frequency, TF over GST control)"
same,binding signal,ELF4,"1.05 fold enrichment (6-mer frequency, TF over GST control)"
same,binding signal,ELK4,"1.01 fold enrichment (6-mer frequency, TF over GST control)"
same,binding signal,ELF3,"1.1 fold enrichment (6-mer frequency, TF over GST control)"
same,binding signal,ETV1,"1.05 fold enrichment (6-mer frequency, TF over GST control)"
same,binding signal,ERF,"1.08 fold enrichment (6-mer frequency, TF over GST control)"
same,binding signal,ETV3L,"1.11 fold enrichment (6-mer frequency, TF over GST control)"
same,binding signal,ETS2,"1.07 fold enrichment (6-mer frequency, TF over GST control)"
same,binding signal,ETV7,"1.17 fold enrichment (6-mer frequency, TF over GST control)"
same,binding signal,ETV3,"1.01 fold enrichment (6-mer frequency, TF over GST control)"
same,binding signal,ETV6,"1.03 fold enrichment (6-mer frequency, TF over GST control)"
